Laboratory results as given in PubChem BioAssay (EPA / NIEHS).
Calls of active or inactive are those of the source. How the source made its calls: active means hit-call score of the fitted dose curve at least 0.9, where 1 is the maximum; inactive means score below 0.9.

experiment: CCTE_Padilla_ZF_Score.Any: CCTE's 144 Hour Post-fertilization zebrafish Assay Score for Any Mortality or Malformation, Padilla Lab (AID 2284416)
How it was run: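 Wild-type zebrafish embryos with chorions, one per well in 10% Hanks' from 6–8 hpf, dosed in sealed plates at 26 C, 14:10 h light:dark; rinsed at 5 dpf; blinded scoring at 6 dpf for death or malformation, versus DMSO.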

SMILES | outcome | AC50
O=C(O)C(F)(F)OC(F)(F)C(F)(F)OC(F)(F)C(F)(F)OC(F)(F)F | inactive | 
OCCCCC(F)(F)C(F)(F)C(F)(F)C(F)(F)F |  | 29 µM (active)
NCC(F)(F)C(F)(F)C(F)(F)C(F)(F)C(F)(F)C(F)(F)C(F)(F)C(F)(F)F |  | 32.9 µM (active)
NC(=O)C(F)(F)C(F)(F)C(F)(F)C(F)(F)C(N)=O | inactive | 
COC(F)(C(F)F)C(F)(F)F (configuration not stated) | inactive | 
NC(=O)C(F)(F)C(F)(F)C(F)(F)F | inactive | 
FC(F)(F)C(F)(F)C(F)(F)CC1CO1 (configuration not stated) | inactive | 
